Data on 14 molecules can be found in PubChem BioAssay (Tox21).

The structures appear in SMILES notation. Calls of active or inactive are those of the source. Unless noted, calls come from the whole dose curve; as a rule, active = well fitted curve in the direction sought with a large enough effect in the repeat runs; inconclusive = weak or mixed curves; inactive = no such curve, though single readings can be large; an effect the other way counts as inactive or inconclusive.

Assay [1] is described as follows: qHTS assay to identify small molecule antagonists of the glucocorticoid receptor (GR) signaling pathway - cell viability counter screen (AID 720693). Note: nearly all actives have a fitted effect of over 55% in size. Note: potency is the fitted concentration of half-maximal effect. Background: Quantitative high-throughput screening tests each substance at several concentrations.
Assay [2] is described as follows: qHTS assay for identifying genotoxic compounds that show differential cytotoxicity against isogenic chicken DT40 cell lines with known DNA damage response pathways - wild type cell line (AID 743012). Note: nearly all actives have a fitted effect of over 60% in size. Note: potency is the fitted concentration of half-maximal effect. The essentials: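 Cells (DT40 wild type, 300/well) are treated with DMSO-dissolved compounds after a ~0.5 h pre-incubation and kept 40 h at 37 C/5% CO2. Viability is then measured by CellTiter-Glo luminescence following 30 min at room temperature.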

A short description of assay [3]: qHTS assay for identifying genotoxic compounds that show differential cytotoxicity against isogenic chicken DT40 cell lines with known DNA damage response pathways - Rev3 mutant cell line (AID 743014). Note: nearly all actives have a fitted effect of over 55% in size. Note: potency is the fitted concentration of half-maximal effect.
A short description of assay [4]: qHTS assay for identifying genotoxic compounds that show differential cytotoxicity against isogenic chicken DT40 cell lines with known DNA damage response pathways - Rad54/Ku70 mutant cell line (AID 743015). Note: nearly all actives have a fitted effect of over 60% in size. Note: potency is the fitted concentration of half-maximal effect.
Assay [5] can be described thus: qHTS assay to identify small molecule antagonists of the androgen receptor (AR) signaling pathway - cell viability counter screen (AID 743033; note: nearly all actives have a fitted effect of over 45% in size; note: potency is the fitted concentration of half-maximal effect).
Assay [6] in a line: qHTS assay to identify small molecule antagonists of the androgen receptor (AR) signaling pathway using the MDA cell line - cell viability counter screen (AID 743041; note: nearly all actives have a fitted effect of over 45% in size; note: potency is the fitted concentration of half-maximal effect). The essentials:
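Cells were plated at 3,000 per well and left 5 h. Compounds in DMSO were then pinned in, followed by R1881. After 16 h at 37C, CellTiter-Fluor fluorescence gave viability.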

Assay [7] deals with thyroid hormone receptor (rat, GH3 cells). Briefly: qHTS assay to identify small molecule agonists of the thyroid receptor (TR) signaling pathway (AID 743066; calls by dose curve).
Assay [8] has as its target Estrogen receptor (Homo sapiens) (UniProt P03372). Put plainly: qHTS assay to identify small molecule agonists of the estrogen receptor alpha (ER-alpha) signaling pathway using the BG1 cell line (AID 743079). Note: nearly all actives have a fitted effect of over 20% in size. The note with it: BG1Luc4E2 cells, ERE-luciferase agonist, 22 h; activation: at 70.3 µM (top of the series).
The nature of assay [9]: qHTS assay to identify small molecule antagonists of the estrogen receptor alpha (ER-alpha) signaling pathway using the BG1 cell line (AID 743080; calls by dose curve;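 note: BG1 cells stimulated with 17beta-estradiol alongside compound; nearly all actives have a fitted effect of over 25% in size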). The essentials: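 BG1Luc4E2, endogenous ER-alpha, 4xERE-luc; 5 d charcoal-stripped FBS, phenol red free; 24 h plating; cpd + 17beta-estradiol 21.5 h, 37 C/5% CO2; CellTiter-Fluor viability 30 min, then ONE-Glo luciferase 30 min RT.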

Assay [10] can be described thus: qHTS assay to identify small molecule antagonists of the estrogen receptor alpha (ER-alpha) signaling pathway using the BG1 cell line - cell viability counter screen (AID 743081).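 Note: compound given together with 17beta-estradiol as the ER stimulus; nearly all actives have a fitted effect of over 45% in size.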 Note: potency is the fitted concentration of half-maximal effect.
A short description of assay [11]: qHTS assay to identify small molecule antagonists of the estrogen receptor alpha (ER-alpha) signaling pathway - cell viability counter screen (AID 743074; calls by dose curve;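 note: HEK293 cells carrying ER-alpha-UAS-bla reporter stimulated with 17beta-estradiol; nearly all actives have a fitted effect of over 45% in size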).
In a further assay the target is Aromatase (Homo sapiens) (UniProt P11511). Put plainly: qHTS assay to identify aromatase inhibitors (AID 743083). Note: nearly all actives have a fitted effect of over 55% in size. Note: potency is the fitted concentration of half-maximal effect.
Aromatase (Homo sapiens), sequence (P11511 whole entry, looked up): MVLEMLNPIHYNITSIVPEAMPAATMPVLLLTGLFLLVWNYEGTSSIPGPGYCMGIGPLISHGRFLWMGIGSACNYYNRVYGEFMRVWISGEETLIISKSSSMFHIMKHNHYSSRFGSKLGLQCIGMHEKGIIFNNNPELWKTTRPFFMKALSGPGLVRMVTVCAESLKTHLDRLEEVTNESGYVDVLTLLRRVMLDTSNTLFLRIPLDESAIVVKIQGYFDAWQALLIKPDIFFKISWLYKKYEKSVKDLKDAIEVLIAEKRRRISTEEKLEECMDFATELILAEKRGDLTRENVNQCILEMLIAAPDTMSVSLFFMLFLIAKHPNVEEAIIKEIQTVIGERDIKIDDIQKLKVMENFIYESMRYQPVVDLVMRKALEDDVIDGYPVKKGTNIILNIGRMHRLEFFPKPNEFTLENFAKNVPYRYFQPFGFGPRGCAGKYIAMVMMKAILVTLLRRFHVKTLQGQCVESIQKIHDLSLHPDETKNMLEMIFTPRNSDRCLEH
Assay [12] is described as follows: qHTS assay to identify small molecule antagonists of the thyroid receptor (TR) signaling pathway (AID 743065). Note: nearly all actives have a fitted effect of over 55% in size. Note: potency is the fitted concentration of half-maximal effect. The essentials: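 Antagonism measured as loss of luciferase signal in GH3 cells stably carrying a TRE-luciferase reporter, co-treated with compound and T3 (1 nM final) for 23.5 h at 37 C. Viability was read in the same well by CellTiter-Fluor.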
For assay [13], the target named is Androgen receptor (Homo sapiens) (UniProt P10275). Put plainly: qHTS assay to identify small molecule antagonists of the androgen receptor (AR) signaling pathway (AID 743035; active = well fitted inhibition curve with a large enough effect in the signal ratio in the repeat runs, not every such curve was filed as active; inconclusive = weak or mixed curves, or effect the other way; inactive = no such curve, though single readings can be large or run the other way; the % refers to the signal ratio). The essentials: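 Antagonism is scored as loss of R1881-driven beta-lactamase reporter expression in HEK293 cells carrying the reporter under a UAS element, after 16 h co-treatment at 37C and a 2 h room-temperature FRET substrate read.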
Androgen receptor (Homo sapiens), sequence (P10275 whole entry, looked up): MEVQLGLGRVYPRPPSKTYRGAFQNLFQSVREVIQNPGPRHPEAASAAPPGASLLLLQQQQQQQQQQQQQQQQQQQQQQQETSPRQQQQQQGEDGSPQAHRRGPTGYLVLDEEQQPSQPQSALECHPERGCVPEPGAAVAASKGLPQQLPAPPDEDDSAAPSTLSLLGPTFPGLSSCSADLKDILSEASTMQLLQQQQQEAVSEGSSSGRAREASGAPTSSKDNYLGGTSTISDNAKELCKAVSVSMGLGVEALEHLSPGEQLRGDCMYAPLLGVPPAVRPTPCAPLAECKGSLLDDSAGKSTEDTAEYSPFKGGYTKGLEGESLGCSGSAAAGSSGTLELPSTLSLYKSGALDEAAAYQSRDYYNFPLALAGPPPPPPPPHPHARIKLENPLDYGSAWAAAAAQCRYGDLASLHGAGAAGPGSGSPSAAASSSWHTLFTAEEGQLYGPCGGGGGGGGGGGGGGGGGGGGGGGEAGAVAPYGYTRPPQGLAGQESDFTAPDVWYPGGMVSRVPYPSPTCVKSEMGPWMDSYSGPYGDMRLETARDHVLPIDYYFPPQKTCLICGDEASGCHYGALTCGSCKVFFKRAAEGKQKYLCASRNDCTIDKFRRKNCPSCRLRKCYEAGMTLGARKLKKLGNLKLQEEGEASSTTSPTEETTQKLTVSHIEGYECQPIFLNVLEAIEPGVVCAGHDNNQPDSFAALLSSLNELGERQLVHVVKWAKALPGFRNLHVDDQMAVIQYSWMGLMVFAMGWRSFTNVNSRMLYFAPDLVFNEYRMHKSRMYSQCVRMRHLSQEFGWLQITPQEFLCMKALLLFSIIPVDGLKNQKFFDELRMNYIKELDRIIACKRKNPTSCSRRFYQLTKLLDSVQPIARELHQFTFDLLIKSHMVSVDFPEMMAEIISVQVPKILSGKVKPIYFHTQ

Assay [14] shares this target. Briefly: qHTS assay to identify small molecule agonists of the androgen receptor (AR) signaling pathway (AID 743036; active = well fitted activation curve with a large enough effect in the signal ratio in the repeat runs, with a control signal flat, not every such curve was filed as active; inconclusive = weak or mixed curves, or effect the other way; inactive = no such curve, though single readings can be large or run the other way; the % refers to the signal ratio). The essentials: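 HEK293 cells stably carrying a UAS-driven beta-lactamase reporter (GeneBLAzer AR-UAS-bla-GripTite) were plated at 2,000 cells/well, rested 4 h at 37C, then exposed to compounds in DMSO for 16 h. LiveBLAzer B/G FRET substrate was added for 2 h at room temperature; fluorescence read.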

For assay [15] the target is unchanged. Put plainly: qHTS assay to identify small molecule agonists of the androgen receptor (AR) signaling pathway using the MDA cell line (AID 743040; note: nearly all actives have a fitted effect of over 20% in size). The essentials:
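Cells plated, 5 h at 37C/0% CO2; compound or DMSO pinned; 16 h at 37C; ONE-Glo added; luminescence measured after 30 min at room temperature. Reporter line: MDA-kb2 with MMTV-luciferase responsive to AR and GR.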

The target is the same in assay [16]. Put plainly: qHTS assay to identify small molecule antagonists of the androgen receptor (AR) signaling pathway using the MDA cell line (AID 743042; note: nearly all actives have a fitted effect of over 55% in size; note: potency is the fitted concentration of half-maximal effect). The essentials:
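Antagonist mode: compounds plus R1881 agonist added to MDA-kb2 AR-luc cells, incubated 16 h at 37C. Luciferase reporter luminescence quantified, with multiplexed CellTiter-Fluor readout for cell viability.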

The nature of assay [17]: qHTS assay to identify small molecule antagonists of the thyroid receptor (TR) signaling pathway - cell viability counter screen (AID 743064). Note: nearly all actives have a fitted effect of over 50% in size. Note: potency is the fitted concentration of half-maximal effect. The essentials:
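GH3.TRE-Luc rat pituitary cells carrying a TRE-luciferase reporter were treated with compound plus 1 nM T3 (final) for 23.5 h at 37 °C. Viability was then read in the same wells by CellTiter-Fluor fluorescence after a further 30 min.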

Assay [18] concerns the target Estrogen receptor (Homo sapiens) (UniProt P03372). Briefly: qHTS assay to identify small molecule antagonists of the estrogen receptor alpha (ER-alpha) signaling pathway (AID 743069; active = well fitted curve in the direction sought with a large enough effect in the signal ratio in the repeat runs, not every such curve was filed as active; inconclusive = weak or mixed curves, or effect the other way; inactive = no such curve, though single readings can be large or run the other way; the % refers to the signal ratio; note: potency is the fitted concentration of half-maximal effect). The essentials:
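ER-alpha-UAS-bla GripTite HEK293 line; 2% charcoal-stripped FBS overnight; plated, 4 hr 37C/5% CO2; cpd in DMSO + 17beta-estradiol, 18 hr 37C; LiveBLAzer B/G FRET substrate 2 hr RT; fluorescence intensity.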

For assay [19] the target is unchanged. Briefly: qHTS assay to identify small molecule agonists of the estrogen receptor alpha (ER-alpha) signaling pathway (AID 743075; calls by dose curve; note: potency is the fitted concentration of half-maximal effect).
% is set by controls: 0 for no effect and ±100 for the full control effect.

Estrogen receptor (Homo sapiens), sequence (P03372 whole entry, looked up): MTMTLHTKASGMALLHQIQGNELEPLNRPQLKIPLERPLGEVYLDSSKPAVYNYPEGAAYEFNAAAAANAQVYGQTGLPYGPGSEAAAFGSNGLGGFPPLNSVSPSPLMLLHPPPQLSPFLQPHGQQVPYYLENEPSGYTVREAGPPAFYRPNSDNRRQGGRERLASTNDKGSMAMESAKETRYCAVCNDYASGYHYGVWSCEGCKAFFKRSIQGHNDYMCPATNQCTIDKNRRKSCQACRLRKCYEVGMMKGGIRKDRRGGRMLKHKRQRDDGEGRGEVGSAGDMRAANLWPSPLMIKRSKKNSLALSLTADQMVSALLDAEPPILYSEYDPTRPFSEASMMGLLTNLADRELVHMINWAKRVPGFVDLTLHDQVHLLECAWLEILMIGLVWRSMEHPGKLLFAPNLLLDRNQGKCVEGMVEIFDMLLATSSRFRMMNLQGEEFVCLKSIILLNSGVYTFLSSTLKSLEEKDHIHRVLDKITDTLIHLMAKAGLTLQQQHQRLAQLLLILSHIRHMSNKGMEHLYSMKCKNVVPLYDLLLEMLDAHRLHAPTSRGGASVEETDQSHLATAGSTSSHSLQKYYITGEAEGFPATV

In the case of `CC(C)N(C(=O)SC/C(Cl)=C/Cl)C(C)C`, the Potency result in [1], in assay [2], in assay [3], in [4], in [5] and in assay [6] was “inactive” in each case. For the same molecule, the Potency result in assay [7], in assay [8], in assay [9] and in [10] was “inactive” throughout.
Turning to `CC(C)C(Nc1ccc(C(F)(F)F)cc1Cl)C(=O)OC(C#N)c1cccc(Oc2ccccc2)c1` (configuration not stated), the Potency result in assay [1], in [2], in assay [3], in assay [4], in [5] and in assay [6] was “inactive” each time. For the same molecule, the Potency entry (in assay [7]; in assay [11]; in assay [8]; in [9]; in assay [10]; with Aromatase (Homo sapiens)) was “inactive” in each case.
In the case of `CSC1=N[C@@](C)(c2ccccc2)C(=O)N1Nc1ccccc1`, the Potency entry in assay [1], in [7] and in assay [11] was “inactive” in each case. Further, the Potency is 1.54 µM (active) in assay [2]; 1.72 µM (active) in assay [3]; 1.54 µM (active) in assay [4]; 48.6 µM (active) in [6]; 6.86 µM (active) in assay [12].
Turning to `Cc1ccn2nc(S(=O)(=O)Nc3c(F)cccc3F)nc2n1`, the Potency result in assay [1], in assay [2], in assay [3], in assay [4], in assay [5] and in assay [6] was “inactive” each time. The Potency entry (in [11]; in assay [10]; in the assay with Aromatase (Homo sapiens)) was “inactive” each time.
Consider `O=[N+]([O-])[O-].[Tl+]`, for which the Potency entry in assay [1], in [6], in assay [11] and in assay [10] was “inactive” throughout. Further, the Potency in assay [2] was 1.55 µM (active); in assay [3] it was 1.09 µM (active); in [4], 1.09 µM (active); in the assay with Aromatase (Homo sapiens) it was 69.1 µM (active).
`BrCCCBr`: the Potency result in assay [1], in assay [2], in assay [3], in assay [5], in assay [13] and in [6] was “inactive” in each case. For the same molecule, the Potency entry (in [16]; in assay [17]; in [7]; in assay [11]; in assay [10]; with Aromatase (Homo sapiens)) was “inactive” each time. Besides, the call in assay [14] and in assay [15] was inactive.
For `O=S(=O)(O)F`, the Potency result in [1], in [2], in assay [3], in [5], in assay [6] and in assay [17] was “inactive” throughout. Also, the Potency entry in [12], in assay [7], in [18], in [19], in assay [8] and in assay [9] was “inactive” in each case. Also, the Potency result (in assay [10]; with Aromatase (Homo sapiens)) was “inactive” throughout.
Regarding `Oc1ccc2[nH]cc(CCCCN3CC=C(c4ccccc4)CC3)c2c1`, the Potency entry (in [1]; in [5]; in assay [6]; in assay [7]; in [11]; with Aromatase (Homo sapiens)) was “inactive” each time. Also, the Potency in assay [2] is 5.96 µM (active); in [3], 5.96 µM (active); in assay [12], 11.9 µM (active).
On to `N#CC(C#N)=NNc1cccc(Cl)c1`, for which the Potency in [1] was 6.92 µM (active); in [2] it was 2.73 µM (active); in [3], 2.73 µM (active); in [5] it was 2.45 µM (active); in assay [6], 4.86 µM (active); in [16], 1.93 µM (active). Besides, the Potency in assay [17] was 3.44 µM (active); in assay [12] it was 0.969 µM (active); in assay [18], 692 nM [inconclusive] (active); in assay [10], 5.45 µM (active); with Aromatase (Homo sapiens) it was 2.73 µM (active). In addition, in assay [15], the molecule was called inactive.
Consider `CC(Cc1ccc(O)cc1)NCC(O)c1cc(O)cc(O)c1` (configuration not stated), for which the Potency entry in [1], in assay [2], in assay [3], in assay [4], in [5] and in assay [6] was “inactive” throughout. For the same molecule, the Potency result (in [7]; in assay [19]; in [10]; with Aromatase (Homo sapiens)) was “inactive” throughout.
`CCCCCON=O`: the Potency result in assay [1], in assay [2], in [3], in [4], in assay [5] and in assay [17] was “inactive” in each case. The Potency result (in assay [12]; in assay [7]; in assay [10]; with Aromatase (Homo sapiens)) was “inactive” in each case.
Turning to `COc1c2c(cc3c1OCO3)CCN(C)C2`, the Potency result in assay [1], in assay [2], in [3], in assay [5], in assay [6] and in assay [12] was “inactive” throughout. Besides, the Potency entry (in assay [7]; in assay [11]; in [19]; in assay [8]; with Aromatase (Homo sapiens)) was “inactive” in each case.
With `CCO/N=C(\CC)C1=C(O)CC(c2c(C)cc(C)cc2C)CC1=O` (configuration not stated), the Potency result in assay [1], in [6], in assay [7], in assay [11], in assay [19] and in assay [8] was “inactive” throughout. The Potency result with Aromatase (Homo sapiens) was “inactive”. Also, the Potency in [2] is 48.5 µM (active); in [3], 51.4 µM (active); in assay [4] it was 62.5 µM (active). Moreover, in [15], the result was inactive.
Take `CC[C@]1(O)CC[C@H]2[C@@H]3CCC4=CCCC[C@@H]4[C@H]3CC[C@@]21C`: the Potency in [1] is 3.01 µM (active); in assay [2] it was 8.41 µM (active); in [3] it was 9.44 µM (active); in [19] it was 0.5 nM [inconclusive] (active). Moreover, the Potency entry in [5], in assay [6], in assay [11] and in assay [10] was “inactive” in each case. For the same molecule, the activation in assay [8] is 5.41% (active).
